Calls of active or inactive are those of the source.
Experiments:
[1] = biological target: Albumin (Bos taurus) (UniProt P02769); test: bovine serum albumin binders on microarray, profiling panel, artefact control for SMM control protein annotation, biochemical, small-molecule microarray, Alexa647 label, 635/667 nm fluorescence (AID 1118); conditions: BSA-A647 binding, fluorescence 635 nm, higher = more signal;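 further: score merges 667 nm emission intensity and signal-to-noise per printed compound spot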
Chain of Albumin (Bos taurus) (P02769 whole entry, looked up): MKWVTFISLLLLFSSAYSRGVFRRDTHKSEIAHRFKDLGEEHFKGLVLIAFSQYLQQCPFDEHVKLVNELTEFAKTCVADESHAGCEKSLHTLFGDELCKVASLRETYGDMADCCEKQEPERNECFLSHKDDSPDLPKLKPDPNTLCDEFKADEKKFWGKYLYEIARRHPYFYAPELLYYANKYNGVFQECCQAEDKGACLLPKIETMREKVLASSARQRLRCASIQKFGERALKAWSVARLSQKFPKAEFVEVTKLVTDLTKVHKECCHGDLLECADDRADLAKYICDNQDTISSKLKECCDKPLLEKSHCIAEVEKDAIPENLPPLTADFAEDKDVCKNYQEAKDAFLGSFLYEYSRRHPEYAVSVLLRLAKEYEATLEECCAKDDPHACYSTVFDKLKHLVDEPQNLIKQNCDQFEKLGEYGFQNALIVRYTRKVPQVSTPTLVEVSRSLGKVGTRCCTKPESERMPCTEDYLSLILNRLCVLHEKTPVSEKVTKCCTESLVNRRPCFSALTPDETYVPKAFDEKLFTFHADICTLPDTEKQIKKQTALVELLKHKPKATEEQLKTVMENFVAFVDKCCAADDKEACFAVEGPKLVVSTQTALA

[2] = small-molecule microarray binders of probe aXIP, primary screen, biochemical, NeuroSMM set, 635/667 nm fluorescence (AID 1119); conditions: higher = more signal, called active from +8 up or from −8 down;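 further: probe is the protein aXip251-270 applied at 1 µg/mL to compound-printed slides; binding of probe to printed compounds measured as 667 nm fluorescence plus signal to noise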
[3] = small-molecule binders of probe aNOTCH3, primary screen, biochemical, small-molecule microarray, 635/667 nm fluorescence (AID 1120); conditions: higher = more signal;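 further: probe is a biotin-tagged antibody raised against NOTCH3 rather than NOTCH3 protein; score merges spot fluorescence near 667 nm with spot signal to noise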
[4] = small-molecule binders of probe aNOTCH2, primary screen, biochemical, small-molecule microarray, 635/667 nm fluorescence (AID 1121); conditions: higher = more signal;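 further: score merges feature fluorescence read at 667 nm with its signal to noise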
[5] = biological target: Carbonic anhydrase 2 (Homo sapiens) (UniProt P00918); test: CAII small-molecule binders, profiling panel, biochemical, small-molecule microarray, Alexa647-labelled CAII (AID 1122); conditions: CAII-A647 binding fluorescence, higher = more signal
[6] = COS7 lysate on small-molecule microarray, probe aHis, 635 nm (AID 1123); conditions: COS7 cell lysate, fluorescence, higher = more signal;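 further: z-score combines 667nm fluorescence intensity with signal-to-noise per printed compound spot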
[7] = compound binding in COS7 lysate, probe aLAP1, primary screen, cell lysate, small-molecule microarray (AID 1124); conditions: probe aLAP1, fluorescence, higher = more signal;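 further: lysate comes from COS7 cells expressing LAP1 and is applied at 0.3 µg/mL; score merges spot fluorescence near 667 nm with signal-to-noise over triplicate slides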
[8] = system: Sam68 (KHDRBS1); test: Sam68 small-molecule binders, primary screen, biochemical, small-molecule microarray, 635 nm fluorescence (AID 1125); conditions: small-molecule microarray binding, higher = more signal;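 further: score merges 667 nm channel intensity with signal to noise over triplicate slides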
[9] = system: Chordin-like protein 2 (CHRDL2); test: CHRDL2 small-molecule binders, primary screen, biochemical, small-molecule microarray, 635 nm fluorescence (AID 1126); conditions: small-molecule microarray binding, fluorescence 635 nm; higher = more signal;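 further: printed compound slides probed with Chrdl2 protein at 4 µg/mL for 1 h at 4 C; score merges 667 nm emission intensity with signal to noise over three replicate slides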
[10] = biological target: Concanavalin-A (Canavalia ensiformis) (UniProt P02866); test: ConA small-molecule binders, primary screen, artefact control for SMM control protein annotation, biochemical, small-molecule microarray, Alexa647 label, 635 nm (AID 1127); conditions: ConA-A647 binding fluorescence, higher = more signal;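 further: z combines 667 nm emission intensity with signal-to-noise across three replicate slides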
Chain of Concanavalin-A (Canavalia ensiformis) (P02866 whole entry, looked up): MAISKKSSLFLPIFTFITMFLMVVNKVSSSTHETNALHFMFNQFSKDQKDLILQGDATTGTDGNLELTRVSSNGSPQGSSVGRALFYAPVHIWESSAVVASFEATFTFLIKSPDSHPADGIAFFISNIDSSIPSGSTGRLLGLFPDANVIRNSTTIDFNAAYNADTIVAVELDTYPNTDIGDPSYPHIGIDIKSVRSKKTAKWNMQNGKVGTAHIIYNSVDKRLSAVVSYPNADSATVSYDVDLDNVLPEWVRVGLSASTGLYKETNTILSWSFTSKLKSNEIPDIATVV

Row | SMILES | composite z-score [1] | composite Z-score [2] | composite z-score [3] | composite z-score [4] | composite z-score [5] | composite z-score [6] | composite z-score [7] | composite z-score [8] | composite z-score [9] | composite z-score [10]
1 | CC(C)N1C(=O)C[C@@](C(=O)NCc2ccccc2)(c2ccc([N+](=O)[O-])cc2)[C@H]1c1ccc(CO)cc1 | 0.467 | 0.0119 (inactive) | -0.186 | -0.0617 | 0.702 | 2.37 | 0.506 | 1.31 | -0.791 | -0.0974
2 | COCCOC(=O)N1C(=O)[C@@]2(c3cc(C#Cc4ccc(OC)cc4)ccc31)[C@H](C(=O)N1CCN(c3ncccn3)CC1)[C@H]1C(=O)O[C@H](c3ccccc3)[C@H](c3ccccc3)N1[C@@H]2c1ccc(O)cc1 | 0.259 | 0.0527 (inactive) | -0.112 | -0.0277 | 0.287 | 0.722 | 0.232 | 0.634 | -0.0397 | 0.762
3 | C=C[C@@H](COC(C)=O)N(Cc1ccccc1[N+](=O)[O-])S(=O)(=O)c1ccc(Br)cc1 | 0.138 | 1.55 (inactive) | 0.122 | 0.181 | 0.659 | -0.0383 | 0.343 | 0.92 | 1.32 | 0.602
4 | C=CC[C@@H](OC(=O)Nc1ccc(OC)cc1)c1ccc(O)c2ccccc12 | 0.32 | 0.786 (inactive) | 0.278 | -0.133 | 0.349 | 1.53 | -0.09 | 1.3 | 1.34 | 0.913
5 | O=C1OCC=C[C@H]2OC34C=CCN(c5ccc6ccccc6c5)C(=O)[C@H]3N(CCCO)C(=O)[C@@H]4[C@@H]12 (stereo not given in full) | 0.314 | 0.102 (inactive) | -0.256 | -0.07 | 0.709 | -0.559 | 1.26 | -1.39 | -0.824 | -0.223
6 | O=C/C=C/c1ccc(Cl)cc1 | -1.04 | 0.411 (inactive) | -0.186 | -0.127 | -0.457 | -0.267 | -0.565 | -1.01 | 0.0502 | -0.184
7 | CCOC(=O)C[C@H]1[C@H](OC(=O)c2ccccc2-c2ccccc2)[C@@H](NC(=O)Cc2ccc(OC)cc2)c2cc(OCCCO)ccc2N1C(=O)c1ccccc1 | 0.176 | 0.0843 (inactive) | -0.113 | -0.155 | -0.0951 | 0.157 | -0.0152 | -0.0445 | 0.0492 | -0.393
8 | O=C1O[C@@H](c2ccccc2)[C@@H](c2ccccc2)N2[C@@H](c3ccc(O)cc3)[C@]3(C(=O)Nc4ccc(C#CC5=CCCCC5)cc43)[C@@H](C(=O)O)[C@H]12 | 0.885 | 0.341 (inactive) | 0.139 | 0.0685 | 0.715 | 1.86 | 0.788 | 1.32 | -0.194 | 0.9
9 | CC(c1ccccc1)C(O)C1C=CC2C(=O)NC(=O)C2N1Nc1ccccn1 (stereo not given) | 0.183 | 0.239 (inactive) | 0.0876 | 0.0012 | 0.531 | 0.954 | 0.398 | 1.1 | 0.407 | 0.901
10 | Cc1ccc(S[C@]2(C(=O)NCc3ccccc3)CC(=O)N(Cc3ccccc3Cl)[C@@H]2c2ccc(CO)cc2I)cc1 | 0.451 | -0.422 (inactive) | -0.275 | -0.198 | 0.721 | 0.616 | 0.198 | -0.414 | -1.03 | -0.139
11 | O=C1O[C@@H](c2ccccc2)[C@@H](c2ccccc2)N2[C@@H](c3ccccc3OCCO)[C@]3(C(=O)Nc4ccc(C#CC5(O)CCCCCC5)cc43)[C@@H](C(=O)Nc3nc4ccccc4s3)[C@H]12 | 0.663 | -0.0544 (inactive) | 0.283 | -0.0904 | 0.453 | 1 | 0.246 | 1.02 | 0.784 | 0.723
12 | C=CC[C@@]1(C(=O)N2CCOCC2)N=C(c2ccc(OCCCO)cc2)O[C@@H]1c1ccccc1N=[N+]=[N-] | 0.872 | -0.885 (inactive) | 0.364 | 0.0753 | 0.419 | 2.43 | 1 | 1.29 | -0.142 | 1.09
13 | Cc1cc(C)cc(N2C(=O)CS(=O)(=O)C2c2cccc([N+](=O)[O-])c2)c1 (stereo not given) | 0.785 | 1.97 (inactive) | 0.799 | 0.189 | 0.547 | 1.73 | 1.36 | 0.828 | 0.433 | 0.989
14 | C=CCNC(=O)[C@@H]1[C@H]2C(=O)O[C@H](c3ccccc3)[C@H](c3ccccc3)N2[C@H](c2ccccc2OCCO)[C@@]12C(=O)Nc1ccc(C#CC3=CCCCC3)cc12 | 0.482 | -0.224 (inactive) | 0.0105 | -0.0907 | 0.271 | 2.18 | 0.536 | 1.3 | 0.436 | 0.99
15 | C=CCC(OC(C)=O)[C@@H]1[C@@H](N(Cc2cccc3ccccc23)C(=O)c2cccc3ccccc23)c2cc(OCCCO)ccc2N1C(=O)c1ccc2ccccc2n1 (stereo not given in full) | -0.0648 | 0.639 (inactive) | 0.0556 | -0.0323 | -0.12 | 0.656 | -0.342 | -0.0153 | 0.366 | -0.0505
16 | CCCC[C@@H]1C[C@H]1[C@@H](NC(=O)c1ccc(-c2ccccc2)cc1)c1ccc(-c2ccccc2)cc1 | -0.0732 | -0.254 (inactive) | -0.0072 | -0.0795 | 0.0853 | 0.468 | -0.113 | 0.287 | 1.42 | -0.142
17 | CC(C)c1ccc(NN2C(C(O)c3cccc(O)c3)C=CC3C(=O)N(c4ccccc4)C(=O)C32)cc1 (stereo not given) | 1 | 1 (inactive) | 0.374 | 0.0572 | 0.798 | 2.53 | 0.279 | 1.35 | -0.678 | 1.14
18 | COc1ccc(CCNC(=O)[C@@H]2c3ccccc3C(=O)N(Cc3ccc(OC(F)(F)F)cc3)[C@H]2c2ccc(CO)cc2)cc1 | 0.59 | -0.313 (inactive) | -0.0077 | -0.0029 | 0.497 | 1.53 | 0.983 | 1.07 | 0.0372 | 0.485
19 | CCCCC(O)C1C=CC2C(=O)N(C3CCCCC3)C(=O)C2N1Nc1ccc(OC)cc1 (stereo not given) | 0.739 | 0.258 (inactive) | 0.11 | -0.0894 | 0.511 | 1.53 | 0.56 | 1.19 | -0.135 | 0.8
20 | [N-]=[N+]=NCc1ccccc1C[C@]1(C(=O)NCCN2CCOCC2)N=C(c2ccc(OCCCO)cc2)O[C@H]1c1ccccc1N=[N+]=[N-] | 0.926 | 0.255 (inactive) | 0.356 | 0.253 | 0.599 | 2.62 | 0.645 | 1.29 | -0.509 | 1.16
21 | O=C(O)[C@@]1(Cc2ccccc2)N=C(c2ccc(OCCCO)cc2)O[C@H]1c1ccccc1 | 0.32 | -0.419 (inactive) | -0.0932 | -0.147 | 0.529 | 1.29 | -0.183 | 0.499 | -1.15 | 0.649
22 | CC(C)NC(=O)[C@@H]1c2ccccc2C(=O)N(Cc2ccccc2Cl)[C@H]1c1ccc(CO)cc1 | 0.07 | 0.757 (inactive) | -0.205 | -0.121 | 0.651 | 1.29 | 0.661 | 1.03 | -0.296 | -0.0903
23 | O=C1N(CCS(=O)(=O)c2ccccc2)Cc2ccccc2[C@H]2OC(c3ccc(OCCCO)cc3)=N[C@@]12CCS(=O)(=O)c1ccccc1 | -0.284 | 1.81 (inactive) | -0.0247 | -0.0586 | 0.524 | 2.64 | 0.708 | 1.3 | 0.242 | 1.22
24 | COC(=O)[C@@]1(Cc2ccccc2)[C@H]2c3cc(C(=O)N(C)C)n(Cc4c(-c5ccccc5)noc4C)c3C[C@H]2CN1C(=O)c1ccccc1 | 1.01 | -0.899 (inactive) | 0.187 | 0.379 | 0.437 | 2.63 | -0.157 | 0.486 | 0.28 | 0.564
25 | COCCCNC(=O)[C@@]1(C)c2ccccc2C(=O)N(Cc2cc(C(F)(F)F)cc(C(F)(F)F)c2)[C@H]1c1ccc(CO)cc1 | -0.0502 | 0.318 (inactive) | -0.256 | -0.0173 | 0.74 | 1.68 | -0.066 | -0.21 | -2.46 | 0.851
26 | O=C1C2C=CC(C(O)c3ccc(B(O)O)cc3)N(Nc3ccccc3)C2C(=O)N1c1ccccc1 (stereo not given) | 0.764 | 0.387 (inactive) | 0.127 | -0.0438 | 0.793 | 0.408 | -0.0389 | -0.346 | -0.0149 | -0.874
27 | COCCOC(=O)N1C(=O)[C@@]2(c3cc(C#CCCO)ccc31)[C@H](c1ccccc1OCCO)N1[C@H](c3ccccc3)[C@H](c3ccccc3)OC(=O)[C@H]1[C@@H]2C(=O)N1CCN(c2ncccn2)CC1 | 0.602 | 0.341 (inactive) | 0.413 | 0.123 | 0.539 | 2.02 | 0.505 | 1.12 | 0.52 | 1.15
28 | [N-]=[N+]=NCc1ccccc1[C@@H]1OC(c2ccc(OCCCO)cc2)=N[C@]1(Cc1ccccc1)C(=O)N1CCCCC1 | 0.763 | -0.623 (inactive) | 0.211 | 0.0215 | 0.471 | 1.52 | -0.0921 | 1.32 | 0.581 | 1.14
29 | COC(=O)[C@@]1(Cc2ccc(F)cc2)[C@H]2c3cc(C(=O)N4CCCC4)n(Cc4cccc5ccccc45)c3C[C@H]2CN1C(=O)c1ccccc1 | 1.08 | -0.421 (inactive) | 0.535 | 0.173 | 0.533 | 3.22 | 0.513 | 1.07 | -0.411 | 0.405
30 | CCCCCCCCCCC(O)C1C=CC2C(=O)N(Cc3ccccc3)C(=O)C2N1n1cnnc1 (stereo not given) | 0.834 | 0.797 (inactive) | 0.435 | 0.0605 | 0.485 | 1.1 | 0.687 | 1.11 | -0.686 | 1.04
